About 21,000 targets were measured; listed, in parts, are those with the largest changes and a random draw of the rest.
Compound: Cc1cc(ccc1-c1ccccc1)C(=O)N1CCCN(CC1)C(=O)CCl [compound 10]
Assay: probe-labelled cysteine peptide fold change vs DMSO (competition) (log2 fold change); higher = less target engagement (more negative = stronger competition)
Conditions: THP-1, incubation time: 4 h
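Note: competitive profiling in live THP-1 cells: cysteine peptides tagged with an iodoacetamide desthiobiotin (IA-DTB) probe, intensity after compound treatment relative to DMSO-treated cells.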

UniProt Q9Y4P3, sequence (Q9Y4P3 whole entry, looked up): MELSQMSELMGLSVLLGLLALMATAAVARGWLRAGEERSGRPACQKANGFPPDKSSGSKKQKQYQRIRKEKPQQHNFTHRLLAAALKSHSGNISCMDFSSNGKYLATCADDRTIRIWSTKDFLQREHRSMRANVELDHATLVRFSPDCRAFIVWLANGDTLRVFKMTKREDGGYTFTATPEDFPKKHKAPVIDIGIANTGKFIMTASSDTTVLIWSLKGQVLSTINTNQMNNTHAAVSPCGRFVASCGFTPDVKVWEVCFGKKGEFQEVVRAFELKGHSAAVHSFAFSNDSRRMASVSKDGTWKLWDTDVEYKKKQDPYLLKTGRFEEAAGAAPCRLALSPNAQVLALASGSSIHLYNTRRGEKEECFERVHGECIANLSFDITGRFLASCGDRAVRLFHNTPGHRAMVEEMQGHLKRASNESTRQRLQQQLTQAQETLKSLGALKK
UniProt Q9Y6N5, sequence (Q9Y6N5 whole entry, looked up): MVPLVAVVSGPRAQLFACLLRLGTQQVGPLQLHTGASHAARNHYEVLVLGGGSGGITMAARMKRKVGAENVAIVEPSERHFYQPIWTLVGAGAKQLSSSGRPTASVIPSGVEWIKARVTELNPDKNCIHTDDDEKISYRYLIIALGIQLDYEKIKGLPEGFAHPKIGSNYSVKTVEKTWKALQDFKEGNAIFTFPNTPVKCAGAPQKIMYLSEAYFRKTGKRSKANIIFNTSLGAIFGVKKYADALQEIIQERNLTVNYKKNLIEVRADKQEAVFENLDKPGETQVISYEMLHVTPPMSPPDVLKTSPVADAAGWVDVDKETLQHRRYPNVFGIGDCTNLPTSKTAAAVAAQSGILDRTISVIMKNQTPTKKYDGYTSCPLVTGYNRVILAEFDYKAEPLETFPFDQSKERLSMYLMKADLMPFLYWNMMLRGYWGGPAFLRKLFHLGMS
UniProt Q02447, sequence (Q02447 whole entry, looked up): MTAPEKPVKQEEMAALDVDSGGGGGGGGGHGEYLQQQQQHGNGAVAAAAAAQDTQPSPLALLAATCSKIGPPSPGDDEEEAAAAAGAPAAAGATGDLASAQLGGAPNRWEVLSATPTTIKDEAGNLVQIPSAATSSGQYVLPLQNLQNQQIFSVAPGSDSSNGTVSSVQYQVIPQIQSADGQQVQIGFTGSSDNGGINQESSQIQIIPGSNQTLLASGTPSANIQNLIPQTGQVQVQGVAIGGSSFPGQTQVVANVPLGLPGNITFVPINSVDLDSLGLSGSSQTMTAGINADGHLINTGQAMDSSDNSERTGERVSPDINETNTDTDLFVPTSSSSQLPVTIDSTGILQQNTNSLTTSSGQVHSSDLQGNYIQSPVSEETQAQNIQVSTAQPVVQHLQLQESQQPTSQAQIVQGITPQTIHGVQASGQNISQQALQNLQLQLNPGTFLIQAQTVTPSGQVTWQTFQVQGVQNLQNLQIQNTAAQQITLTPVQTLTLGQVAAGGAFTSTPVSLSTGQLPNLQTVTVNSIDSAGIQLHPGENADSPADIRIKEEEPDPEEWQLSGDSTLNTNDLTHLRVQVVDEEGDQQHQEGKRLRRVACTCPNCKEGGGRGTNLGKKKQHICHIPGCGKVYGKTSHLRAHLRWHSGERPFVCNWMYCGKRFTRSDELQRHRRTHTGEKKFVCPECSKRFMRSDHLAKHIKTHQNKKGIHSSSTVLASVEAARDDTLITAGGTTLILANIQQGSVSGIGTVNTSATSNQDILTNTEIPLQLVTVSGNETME
UniProt Q9Y5M8, sequence (Q9Y5M8 whole entry, looked up): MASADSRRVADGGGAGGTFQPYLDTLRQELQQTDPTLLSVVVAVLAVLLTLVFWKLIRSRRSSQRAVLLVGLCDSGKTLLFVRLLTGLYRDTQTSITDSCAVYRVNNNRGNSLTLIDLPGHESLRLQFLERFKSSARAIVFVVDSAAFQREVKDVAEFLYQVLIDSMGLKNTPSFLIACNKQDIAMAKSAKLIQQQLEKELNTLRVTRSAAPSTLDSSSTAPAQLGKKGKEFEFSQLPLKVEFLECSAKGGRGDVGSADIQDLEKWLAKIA
UniProt Q17R31, sequence (Q17R31 whole entry, looked up): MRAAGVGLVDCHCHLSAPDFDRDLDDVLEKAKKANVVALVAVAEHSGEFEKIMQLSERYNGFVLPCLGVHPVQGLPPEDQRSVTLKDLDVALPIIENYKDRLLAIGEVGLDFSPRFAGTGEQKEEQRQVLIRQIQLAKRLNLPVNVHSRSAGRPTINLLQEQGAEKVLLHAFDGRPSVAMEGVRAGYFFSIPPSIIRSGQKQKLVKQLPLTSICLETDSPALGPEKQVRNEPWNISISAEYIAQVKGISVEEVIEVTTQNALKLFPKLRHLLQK
UniProt P49458, sequence (P49458 whole entry, looked up): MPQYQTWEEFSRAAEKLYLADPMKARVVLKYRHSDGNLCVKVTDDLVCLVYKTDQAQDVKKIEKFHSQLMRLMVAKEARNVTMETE
UniProt Q9UNS1, sequence (Q9UNS1 whole entry, looked up): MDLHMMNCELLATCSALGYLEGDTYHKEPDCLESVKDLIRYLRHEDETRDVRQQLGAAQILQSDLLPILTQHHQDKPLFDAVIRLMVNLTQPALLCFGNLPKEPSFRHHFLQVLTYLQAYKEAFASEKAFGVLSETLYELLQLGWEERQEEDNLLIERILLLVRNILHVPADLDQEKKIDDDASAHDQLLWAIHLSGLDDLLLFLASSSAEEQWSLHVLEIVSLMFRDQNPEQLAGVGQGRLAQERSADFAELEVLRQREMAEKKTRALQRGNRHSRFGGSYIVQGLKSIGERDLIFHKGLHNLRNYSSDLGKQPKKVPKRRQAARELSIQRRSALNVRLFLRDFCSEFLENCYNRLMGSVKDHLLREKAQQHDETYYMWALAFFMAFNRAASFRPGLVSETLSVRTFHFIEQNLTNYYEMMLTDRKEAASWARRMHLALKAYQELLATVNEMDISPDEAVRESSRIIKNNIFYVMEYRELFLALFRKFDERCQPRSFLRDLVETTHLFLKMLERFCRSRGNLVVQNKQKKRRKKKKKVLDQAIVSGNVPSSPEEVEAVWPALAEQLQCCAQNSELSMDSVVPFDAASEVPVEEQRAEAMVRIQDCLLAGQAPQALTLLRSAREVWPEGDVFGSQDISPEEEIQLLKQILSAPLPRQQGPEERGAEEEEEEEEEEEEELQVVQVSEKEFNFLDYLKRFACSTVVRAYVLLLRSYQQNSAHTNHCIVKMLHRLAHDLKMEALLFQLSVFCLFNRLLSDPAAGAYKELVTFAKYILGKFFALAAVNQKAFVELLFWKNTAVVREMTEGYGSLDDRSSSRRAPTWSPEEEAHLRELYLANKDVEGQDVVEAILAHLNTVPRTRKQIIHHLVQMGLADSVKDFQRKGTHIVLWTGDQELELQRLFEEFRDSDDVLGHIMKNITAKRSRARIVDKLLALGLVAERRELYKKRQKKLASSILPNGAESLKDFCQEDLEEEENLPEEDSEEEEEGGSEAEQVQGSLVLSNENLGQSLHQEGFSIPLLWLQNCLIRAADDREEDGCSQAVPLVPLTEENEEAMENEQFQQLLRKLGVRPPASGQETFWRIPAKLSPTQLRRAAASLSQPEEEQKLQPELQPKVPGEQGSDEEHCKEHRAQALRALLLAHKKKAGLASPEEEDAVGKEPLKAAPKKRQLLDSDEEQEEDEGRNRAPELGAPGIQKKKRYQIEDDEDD
UniProt Q9NVR7, sequence (Q9NVR7 whole entry): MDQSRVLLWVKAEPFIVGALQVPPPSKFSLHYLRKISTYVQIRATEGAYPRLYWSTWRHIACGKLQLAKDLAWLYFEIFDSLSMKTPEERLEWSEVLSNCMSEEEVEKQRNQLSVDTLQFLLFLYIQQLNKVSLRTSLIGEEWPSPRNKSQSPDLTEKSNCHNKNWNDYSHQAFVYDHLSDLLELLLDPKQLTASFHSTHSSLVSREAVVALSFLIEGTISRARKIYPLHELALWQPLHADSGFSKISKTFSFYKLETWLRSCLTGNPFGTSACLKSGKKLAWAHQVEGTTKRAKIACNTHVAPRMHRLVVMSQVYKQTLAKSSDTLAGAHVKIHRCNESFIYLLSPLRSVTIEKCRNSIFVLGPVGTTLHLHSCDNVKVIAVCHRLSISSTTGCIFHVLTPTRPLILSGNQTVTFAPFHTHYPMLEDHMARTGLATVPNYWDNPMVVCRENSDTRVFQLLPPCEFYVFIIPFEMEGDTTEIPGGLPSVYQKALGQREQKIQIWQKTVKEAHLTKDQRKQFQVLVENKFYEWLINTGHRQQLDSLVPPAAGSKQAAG
UniProt Q15022, sequence (Q15022 whole entry, looked up): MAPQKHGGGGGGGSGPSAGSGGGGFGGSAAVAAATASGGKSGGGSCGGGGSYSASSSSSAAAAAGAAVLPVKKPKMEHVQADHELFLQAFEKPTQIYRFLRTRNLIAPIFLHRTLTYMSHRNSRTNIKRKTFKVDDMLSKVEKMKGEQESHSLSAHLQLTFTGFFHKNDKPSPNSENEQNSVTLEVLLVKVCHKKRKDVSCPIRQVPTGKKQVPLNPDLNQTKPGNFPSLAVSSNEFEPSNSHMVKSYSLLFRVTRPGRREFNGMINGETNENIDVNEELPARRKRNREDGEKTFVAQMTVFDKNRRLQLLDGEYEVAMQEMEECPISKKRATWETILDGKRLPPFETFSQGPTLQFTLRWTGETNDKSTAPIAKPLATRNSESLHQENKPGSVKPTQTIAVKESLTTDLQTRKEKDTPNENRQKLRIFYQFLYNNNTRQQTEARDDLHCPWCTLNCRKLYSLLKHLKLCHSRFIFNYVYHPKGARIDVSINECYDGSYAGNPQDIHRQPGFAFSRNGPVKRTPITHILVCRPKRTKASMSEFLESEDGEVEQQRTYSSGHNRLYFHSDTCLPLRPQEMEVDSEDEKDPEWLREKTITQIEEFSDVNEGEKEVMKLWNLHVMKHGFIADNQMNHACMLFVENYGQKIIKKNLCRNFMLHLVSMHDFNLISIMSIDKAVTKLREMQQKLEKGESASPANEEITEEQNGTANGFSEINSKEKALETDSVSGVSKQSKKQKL

Target	probe-labelled cysteine peptide fold change (10 µM)	probe-labelled cysteine peptide fold change (50 µM)
TBL3_Q12788_526_GLWCVQFSPMDQVLATASADGTIK (UniProt Q12788)	0.119	0.0335
TAPBPL_Q9BX59_39_AVDVVLDCFLAK (UniProt Q9BX59)	0.062	-0.104
SRPK2_P78362_320_IIEENITSAAPSNDQDGEYCPEVK (UniProt P78362)	-0.0943	0.0113
STRN_O43815_316_EDQCLMPEAWNVDQGVITK (UniProt O43815)	-0.23	-0.374
TARS2_Q9BW92_322_IGKEQELFFFHELSPGSCFFLPR (UniProt Q9BW92)	-0.0453	-0.425
SPAG5_Q96R06_907_TEQETLLLSTACPPTQEHPLPNDR (UniProt Q96R06)	-0.115	0.0555
THOC2_Q8NI27_436_DVFNMFCYLGPHLSHDPILFAK (UniProt Q8NI27)	0.0617	0.215
SORD_Q00796_165_LPDNVTFEEGALIEPLSVGIHACR (UniProt Q00796)	0.00881	0.188
SRPRB_Q9Y5M8_246_EFEFSQLPLKVEFLECSAK (UniProt Q9Y5M8)	-0.354	-1.1
TBCD_Q9BTW9_1055_TLDHVLTHGCFDIFTTEEDHPFAVK (UniProt Q9BTW9)	-0.188	-0.0289
TBC1D4_O60343_74_SQKPEAGGCGAPAAR (UniProt O60343)	-0.579	-1.59
SNTB1_Q13884_515_DGEIQLDLHSCPK (UniProt Q13884)	-0.136	1
TOR2A_Q5JU69_54_CTLGAFCECDFRPDLPGLECDLAQHLAGQHLAK (UniProt Q5JU69)	-0.184	0.309
STK11IP_Q8N1F8_707+710_TESPAVCPNCGSDHVVLLAVSR (UniProt Q8N1F8)	0.0186	0.166
TARS_P26639_467_RFQQDDAHIFCAMEQIEDEIK (UniProt P26639)	0.126	0.326
TARS_P26639_261_CGPLIDLCR (UniProt P26639)	0.0971	0.248
SPCS2_Q15005_17+26_SGGSGGCSGAGGASNCGTGSGR (UniProt Q15005)	-0.494	-1.1
TONSL_Q96HA7_231_ECAHTMR (UniProt Q96HA7)	-0.316	-1.42
TNFAIP2_Q03169_429_ANVIANINNCLSFR (UniProt Q03169)	-0.0434	0.184
STAM2_O75886_76_VPHVALQALTLLGACVANCGK (UniProt O75886)	-0.0779	0.0749
ST14_Q9Y5Y6_268_SFDLASCDER (UniProt Q9Y5Y6)	-0.0626	-1.09

Target	probe-labelled cysteine peptide fold change (10 µM)	probe-labelled cysteine peptide fold change (50 µM)
TNPO1_Q92973_205_SHAVACVNQFIISR (UniProt Q92973)	0.172	0.0841
TEP1_Q99973_2105_TPVLIHSFPACHR (UniProt Q99973)	-0.0307	-0.291
TK1_P04183_206_ENCPVPGKPGEAVAAR (UniProt P04183)	-0.0233	-0.211
TBC1D15_Q8TC07_184_YVVLCESPQDKR (UniProt Q8TC07)	0.0621	-0.0543
TMEM120A_Q9BXJ8_47_LQNNCTSSITR (UniProt Q9BXJ8)	-0.176	-0.0504
ST13_P50502_209_LLGHWEEAAHDLALACKLDYDEDASAMLK (UniProt P50502)	-0.319	-1.1
SON_P18583_92_CVSVQTDPTDEIPTKK (UniProt P18583)	-0.351	-1.24
TBC1D13_Q9NVG8_387_LLQDYPITDVCQILQK (UniProt Q9NVG8)	-0.0681	-0.374
SRPRA_P08240_253_VWELGGCANK (UniProt P08240)	-0.192	-0.783
TGS1_Q96RS0_357_ECPASGQSEPR (UniProt Q96RS0)	-0.00223	0.216
TIMELESS_Q9UNS1_96_LMVNLTQPALLCFGNLPK (UniProt Q9UNS1)	0.247	-1.08
TFCP2_Q12800_72_ILPFQYVLCAATSPAVK (UniProt Q12800)	0.339	0.0755
SORD_Q00796_301_YCNTWPVAISMLASK (UniProt Q00796)	0.251	0.115
TCF20_Q9UGU0_1795_SEDCGGGPR (UniProt Q9UGU0)	-0.142	-0.0709
TNS3_Q68CZ2_88_MCTICK (UniProt Q68CZ2)	-0.357	-0.873
TMA16_Q96EY4_162_KICANDAIPK (UniProt Q96EY4)	-0.041	-0.333
TEP1_Q99973_692_TVLVYLTDANADRLCPK (UniProt Q99973)	-0.328	-0.442
TDRD7_Q8NHU6_77_SGEITCYAMACTETAR (UniProt Q8NHU6)	-0.0811	-1.42
SSH3_Q8TE77_434_QYECSLEQALR (UniProt Q8TE77)	-0.058	-0.0996
TPI1_P60174_164_VAHALAEGLGVIACIGEK (UniProt P60174)	0.0839	0.00853
TATDN3_Q17R31_66_YNGFVLPCLGVHPVQGLPPEDQR (UniProt Q17R31)	0.0121	1.04

Target	probe-labelled cysteine peptide fold change (10 µM)	probe-labelled cysteine peptide fold change (50 µM)
SNX6_Q9UNH7_347+348_DVLQAETSQQLCCQK (UniProt Q9UNH7)	-0.288	-0.619
SOS1_Q07889_838_CIVETENLEER (UniProt Q07889)	0.113	0.392
SNX6_Q9UNH7_149_TVAMHEVFLCR (UniProt Q9UNH7)	-0.37	-1.4
TOPBP1_Q92547_911_VVVCVSK (UniProt Q92547)	-0.0487	-0.114
SPAG9_O60271_1210_VTPGTFIPYCSMAHAQLCFHGHR (UniProt O60271)	0.231	1.04
SUZ12_Q15022_494_IDVSINECYDGSYAGNPQDIHR (UniProt Q15022)	0.105	0.302
SUGP2_Q8IX01_417_NCFFEIIKPFDK (UniProt Q8IX01)	-0.328	-1.49
TNFAIP3_P21580_158_SQEFVETGLCYDTR (UniProt P21580)	-0.274	0.0322
SRP9_P49458_48_VTDDLVCLVYK (UniProt P49458)	0.216	-0.255
SP9_P0CG40_308_ATCDCPNCQEAER<|>SP8_Q8IXZ3_332_ATCDCPNCQEAER (UniProt Q8IXZ3+P0CG40)	0.0559	0.393
SORD_Q00796_179_VLVCGAGPIGMVTLLVAK (UniProt Q00796)	-0.0988	-1.77
SRP72_O76094_54_VVCLIQNGSFK (UniProt O76094)	0.0906	-0.275
TANC1_Q9C0D5_800_MDALSCFLIK (UniProt Q9C0D5)	-0.167	-1.29
STXBP5_Q5T5C0_933_VISLPTQNCAYK (UniProt Q5T5C0)	0.186	0.107
TBCCD1_Q9NVR7_337_CNESFIYLLSPLR (UniProt Q9NVR7)	0.178	0.422
TBCE_Q15813_141_NCAVSCAGEK (UniProt Q15813)	-0.11	-1.39
TGM2_P21980_371_SEGTYCCGPVPVR (UniProt P21980)	0.00473	-0.293
TBC1D13_Q9NVG8_145_ATDYPCLLILDPQNEFETLR (UniProt Q9NVG8)	-0.0238	0.373
TMEM104_Q8NE00_455_DTQLAFGCGVSNK (UniProt Q8NE00)	-0.127	-0.346
STK11_Q15831_210_ISDLGVAEALHPFAADDTCR (UniProt Q15831)	-0.252	-0.136
TBL2_Q9Y4P3_240_GQVLSTINTNQMNNTHAAVSPCGR (UniProt Q9Y4P3)	-0.0462	0.0804

Target	probe-labelled cysteine peptide fold change (10 µM)	probe-labelled cysteine peptide fold change (50 µM)
TMEM192_Q8IY95_266_RLLALTSSDLGCQPSR (UniProt Q8IY95)	-0.0328	0.17
THG1L_Q9NWX6_47_DFEADDTCLAHCWVVVR (UniProt Q9NWX6)	-0.0809	0.0136
TLN1_Q9Y490_1363_ECDNALRELETVR (UniProt Q9Y490)	-0.431	-1
TAF6_P49848_235_EITEACVGSCEAK (UniProt P49848)	-0.193	-1.67
TBCB_Q99426_51_LELLVGSPASCMELELYGVDDK (UniProt Q99426)	0.0991	0.421
SORL1_Q92673_752_LEGELVPCPLAEENEFILYAVR (UniProt Q92673)	0.124	0.148
TMEM209_Q96SK2_495_TFTSQHFVQTPNKPDVTNENVFCIYQSAINPPHYELIYQR (UniProt Q96SK2)	0.145	0.0358
TNPO1_Q92973_862_DDLRDMFCK (UniProt Q92973)	-0.311	-0.192
TMEM147_Q9BVK8_116_CIPLWVGAR (UniProt Q9BVK8)	-0.0315	-0.102
SYK_P43405_89+101_THASPADLCHYHSQESDGLVCLLK (UniProt P43405)	-0.0638	-0.0651
TESC_Q96BS2_213_FLNMETMALCH (UniProt Q96BS2)	-0.431	-1.46
STRADA_Q7RTN6_107_INLEACSNEMVTFLQGELHVSK (UniProt Q7RTN6)	0.391	0.345
SPECC1_Q5M775_578_ATEASAVEQTAESCEVQEMLK (UniProt Q5M775)	-0.116	-0.22
TNS3_Q68CZ2_512_DRETDILDDEMPHHDLHSVDSLGTLSSSEGPQSAHLGPFTCHK (UniProt Q68CZ2)	-0.555	-1.66
SP3_Q02447_683_KFVCPECSK (UniProt Q02447)	0.188	0.33
SQOR_Q9Y6N5_201_CAGAPQK (UniProt Q9Y6N5)	-0.191	-0.122
TES_Q9UGI8_164_CHELSPR (UniProt Q9UGI8)	-0.162	-0.0644
TIGAR_Q9NQ88_114_EECPVFTPPGGETLDQVK (UniProt Q9NQ88)	-0.225	-1.35
SNX1_Q13596_318_LQEVECEEQR (UniProt Q13596)	-0.177	-0.146
TET3_O43151_1381_GKPWSPCK (UniProt O43151)	-0.379	-1.3
